Inconclusive results are not listed. Where a call stands in place of a potency, no number is given. Activity calls are given as the source filed them. Calls come from the whole dose curve; as a rule, active = well fitted cell-killing curve with a large enough effect; inconclusive = small, poorly fitted or top-dose-only effect; inactive = no such curve, though single readings can be large or run the other way.

Among the data in PubChem BioAssay (NCATS) are Potency values, retold here.
Potency is the fitted concentration of half-maximal effect.

This experiment can be described thus: qHTS of pediatric cancer cell lines to identify multiple opportunities for drug repurposing: Primary screen for Saos-2 cells (AID 1347097). Note: nearly all actives have a fitted effect of over 40% in size. Conditions: Saos-2 viability, CellTiter-Glo ATP luminescence, 48 h; series mostly up to 46 µM. The source says: Drug repurposing or repositioning has been offered as a strategy for drug development in oncology programs. This approach has special potential for childhood cancers and other rare or orphan diseases, where the expected return on new drug development has been a disincentive to pharmaceuticals. […] In this project we exploit the poly-pharmacology of drugs to discover new indications via phenotypic screening of a panel of 19 well-characterized cell lines derived from solid tumors seen in children and adolescents. The goal is to identify approved drugs with previously unrecognized anticancer properties that has the potential to reveal new mechanisms and biological processes involved in carcinogenesis or drug resistance. We employed a titration-based paradigm (quantitative high-throughput screening or qHTS), where all compounds were tested at multiple concentrations for their effect on cell viability. Concentration-response curves (CRCs) were derived directly from the primary screen, and both potency and efficacy values were used to identify compounds with robust bioactivity profiles. We screened the NIH Chemical Genomics Center (NCGC) Pharmaceutical Collection (NPC) and Mechanism Interrogation Plate (MIPE) small molecule collections of approved and investigational compounds against these cell lines; and measured metabolically active cells after 48 hours of compound treatment as a proxy for cell viability. […] Assay Submitter: Nathalia J. Martinez, National Center for Advancing Translational Sciences, National Institutes of Health, Rockville, MD, USA; email: natalia.martinez@nih.gov Shen, M et al. Quantitative high-throughput phenotypic screening of pediatric cancer cell lines identifies multiple opportunities for drug repurposing. Oncotarget 2017 Dec 19;9(4):4758-4772. PMID 29435139.
The cells were obtained from University of North Carolina (UNC), Pediatric Preclinical Testing Program (PPT), and Coriell Institute (CI). qHTS cell viability assay: Cells were assayed in growth media at a density of 500-1,000 cells/well. Five microliters of cells were dispensed into 1,536-well, white, solid-bottom, TC-treated plates (Greiner Bio One) using a multidrop dispenser and incubated at 37 degrees C, 5% CO2, under a humidified atmosphere for 5 hours. Twenty-three nanoliters of compounds and controls (neutral control DMSO or positive control bortezomib at final concentration of 2.3 µM) were subsequently transferred by Kalypsys pintool. For primary screens, the MIPE collection was tested at 11-point dilutions (final concentrations range from 0.78 nM to 46 µM) and the NPC collection at 8-point dilutions (final concentrations range from 0.59 nM to 46 µM). Compounds tested in follow-up screens were assayed at 11-point dilutions. Cells were incubated for 48 hours, followed by addition of 3 µL of CellTiter-Glo (Promega). After a 15 min incubation at room temperature, samples were analyzed for luminescence intensity using a ViewLux High-throughput CCD imager equipped with clear filters.
With `O=C1Nc2ccc(I)cc2C1=Cc1cc(Br)c(O)c(Br)c1`, the Potency result is “inactive”.

Regarding `O=C(O)c1nc(=O)[nH]c(=O)[nH]1`, the Potency result was “inactive”.

In the case of `CC(C)(C)c1nc(-c2cccc(NS(=O)(=O)c3c(F)cccc3F)c2F)c(-c2ccnc(N)n2)s1`, the Potency result was “inactive”.

In the case of `CC[C@@H]([C@H](C)O)n1ncn(-c2ccc(N3CCN(c4ccc(OCC5CO[C@@](Cn6cncn6)(c6ccc(F)cc6F)C5)cc4)CC3)cc2)c1=O` (stereo not given in full), the Potency was 26.4 µM (active).

In the case of `OCCn1cc(-c2ccc3c(c2)CCC3=NO)c(-c2ccncc2)n1`, the Potency result was “inactive”.

Take `OC[C@H]1O[C@@H](Oc2ccc(O)cc2)[C@H](O)[C@@H](O)[C@H]1O`: the Potency entry was “inactive”.

Regarding `O=C1CN2Cc3c(ccc(Cl)c3Cl)N=C2N1`, the Potency entry is “inactive”.

As to `COC(=O)N1CCN(Cc2cccc(NC(=O)Nc3ccc(C)nc3)c2F)CC1`, the Potency result was “inactive”.

Consider `CC(C)C[C@@H](N)[C@H](O)C(=O)N[C@H](C(=O)N[C@H](C(=O)N[C@@H](CC(=O)O)C(=O)O)C(C)C)C(C)C`, for which the Potency result was “inactive”.

Consider `COc1ccc2nc3cc(Cl)ccc3c(Nc3cc(CN4CCCC4)c(O)c(CN4CCCC4)c3)c2n1`, for which the Potency result is “inactive”.

As for `CC[C@H](C)n1cc(C)c2c(C(=O)NCc3c(C)cc(C)[nH]c3=O)cc(-c3ccc(N4CCNCC4)nc3)cc21`, the Potency was 18.7 µM (active).

On to `CN(C)c1nc(Cc2ccc(NC(=O)c3ccc(C(F)(F)F)cc3)cc2)nc(N(C)C)c1CC(=O)O`, for which the Potency result is “inactive”.

Turning to `C[C@@H]1O[C@@H](O[C@H]2CC[C@@]3(C)[C@H](CC[C@@H]4[C@H]3C[C@@H](O)[C@]3(C)[C@@H](C5=CC(=O)OC5)CC[C@]43O)C2)C[C@H](O)[C@@H]1O[C@H]1C[C@H](O)[C@H](O[C@H]2C[C@H](O)[C@@H](O)[C@@H](C)O2)[C@H](C)O1` (stereo in doubt), the Potency is 0.679 µM (active).

Consider `CN(CC=CC#CC(C)(C)C)Cc1cccc2ccccc12`, for which the Potency entry was “inactive”.

With `CC(C)c1onc(-c2c(Cl)cccc2Cl)c1COc1ccc(C=Cc2cccc(C(=O)O)c2)c(Cl)c1`, the Potency result was “inactive”.

For `N#CC(c1ccc(Cl)cc1)c1c(Cl)cc(-n2ncc(=O)[nH]c2=O)cc1Cl` (stereo not given), the Potency is 9.35 µM (active).

`C=CCc1cccc(C=NNC(=O)CN2CCN(Cc3ccccc3)CC2)c1O`: the Potency is 5.9 µM (active).

Regarding `C[C@H]1[C@H](O)O[C@@H]2O[C@@]3(C)CC[C@@H]4[C@H](C)CC[C@@H]1[C@@]24OO3`, the Potency was 2.96 µM (active).

Take `CN(C)CCOc1cc(-c2cn[nH]c2)ccc1NC(=O)C1COc2ccccc2O1` (stereo not given): the Potency is 2.96 µM (active).

On to `Cc1ccc(C(=O)N(CCCN)[C@@H](c2nc3cc(Cl)ccc3c(=O)n2Cc2ccccc2)C(C)C)cc1`, for which the Potency was 0.001 µM (active).

For the compound `COc1cc(CNC(=O)CCCCC=CC(C)C)ccc1O`, the Potency result is “inactive”.

In the case of `O=C(O)C1=NC(C(=O)O)CC(C=CN2c3cc(O)c(OC4OC(CO)C(O)C(O)C4O)cc3CC2C(=O)O)=C1` (stereo not given), the Potency result was “inactive”.

For `Cc1cnc(-c2cc(N3CCN(C(=O)CCS(C)(=O)=O)CC3)ncc2Cl)c(C)c1`, the Potency entry is “inactive”.

As for `CN1C(=O)C[C@H](C(=O)N[C@@H](Cc2cnc[nH]2)C(=O)N2CCC[C@@H]2C(N)=O)NC1=O`, the Potency entry is “inactive”.

On to `NC1(C(=O)N[C@@H](CCO)c2ccc(Cl)cc2)CCN(c2ncnc3[nH]ccc23)CC1`, for which the Potency was 5.9 µM (active).

Regarding `C[C@H]1O[C@@H](n2cc(F)c(=O)[nH]c2=O)[C@H](O)[C@H]1O`, the Potency entry was “inactive”.

Turning to `CN(C)c1ccc(-c2nc3ncc(Cl)c(N4CCN(CC(=O)Nc5nccs5)CC4)c3[nH]2)cc1`, the Potency is 14.8 µM (active).

As for `O=c1[nH]c(=O)n([C@H]2C[C@@H](O)[C@@H](CO)O2)cc1C(F)(F)F`, the Potency entry is “inactive”.

For `COc1c(C)cnc(Cn2cnc3c(Cl)nc(N)nc32)c1C`, the Potency entry is “inactive”.

As to `CCC(C)SSc1ncc[nH]1` (stereo not given), the Potency is 18.7 µM (active).

For `CCC(=C(c1ccc(O)cc1)c1ccc(OCCNC)cc1)c1ccccc1`, the Potency is 18.7 µM (active).

Take `CCOC(=O)[C@H](CCc1ccccc1)N[C@@H](C)C(=O)N1CCCC1C(=O)O` (stereo not given in full): the Potency entry was “inactive”.

With `CCNC(=O)CCCC=CC[C@@H]1[C@H](C=CC(O)CCc2ccccc2)[C@@H](O)C[C@@H]1O` (stereo not given in full), the Potency entry is “inactive”.

For the compound `CC(C)(C)c1[nH]cnc1C=c1[nH]c(=O)c(=Cc2ccccc2)[nH]c1=O`, the Potency was 0.136 µM (active).

Consider `O=C(O)CCC=CCC[C@@H]1[C@H](N2CCCCC2)[C@@H](O)C[C@@H]1OCc1ccc(-c2ccccc2)cc1`, for which the Potency entry is “inactive”.

As for `COc1cc2ncnc(Nc3cc(Br)c(O)c(Br)c3)c2cc1OC`, the Potency was 20.9 µM (active).

As to `Cc1cc2c(cc1C1(c3ccc(C(=O)O)cn3)CC1)C(C)(C)CCC2(C)C`, the Potency entry was “inactive”.

As for `c1cc(OCCN2CCCCC2)cc(-c2n[nH]c3ccc(-c4ncn[nH]4)cc23)c1`, the Potency entry was “inactive”.

`COc1ccc(-c2cc(=O)c3c(O)cc(O[C@@H]4O[C@H](CO[C@@H]5O[C@@H](C)[C@H](O)[C@@H](O)[C@@H]5O)[C@@H](O)[C@H](O)[C@@H]4O)cc3o2)cc1O`: the Potency entry was “inactive”.

For `CC(C)CN(C[C@@H](O)[C@H](Cc1ccccc1)NC(=O)O[C@H]1CO[C@H]2OCC[C@H]21)S(=O)(=O)c1ccc(N)cc1`, the Potency was 20.9 µM (active).
